# Reference: the supplement of paper PMC8387472
# Tests used:
# Settings in all cases: mESC; 2uM; 72 h treatment, harvest day 5
# Kenpaullone = compound: O=C1Cc2c([nH]c3ccc(Br)cc23)-c2ccccc2N1 [Kenpaullone]; assay: fraction of microhomology deletions among edited reads; higher = more MH deletions
# Genistein = compound: O=c1c(-c2ccc(O)cc2)coc2cc(O)cc(O)c12 [Genistein]; assay: as above
# [1] = compound: O=c1cc(N2CCOCC2)oc2c(-c3ccc4c(c3)OCCO4)csc12; assay: as above
# Mercaptopurine (6-MP) = compound: S=c1[nH]cnc2nc[nH]c12 [Mercaptopurine (6-MP)]; assay: as above
# [2] = compound: S=c1nc[nH]c2nc[nH]c12 [6-Mercaptopurine (6-MP) Monohydrate]; assay: as above
# [3] = compound: CC(=O)O/N=C1\C(=O)N(Cc2cc(Cl)ccc2Cl)c2ccc(Cl)cc21; assay: fraction of 1-bp insertions among edited reads; higher = more 1-bp insertion outcomes
# [4] = compound: CC(C)(C#N)c1ccc(N2C(=O)OCc3cnc4ccc(-c5cnc6ccccc6c5)cc4c32)cc1; assay: as above
# [5] = compound: CCCCOc1c(C(=O)c2c(F)cc(C)cc2F)c[nH]c2nncc1-2; assay: as above
# [6] = compound: CCN1CCN(CC(=O)Nc2ccc(-c3cccc4c(=O)cc(N5CCOCC5)oc34)c3sc4ccccc4c23)CC1; assay: as above
# [7] = compound: CCc1c2c(nc3ccc(OC(=O)N4CCC(N5CCCCC5)CC4)cc13)-c1cc3c(c(=O)n1C2)COC(=O)[C@]3(O)CC [Irinotecan HCl Trihydrate]; assay: as above
Target,fraction of microhomology deletions among edited reads (Kenpaullone),fraction of microhomology deletions among edited reads (Genistein),fraction of microhomology deletions among edited reads [1],fraction of microhomology deletions among edited reads (Mercaptopurine (6-MP)),fraction of microhomology deletions among edited reads [2],fraction of 1-bp insertions among edited reads [3],fraction of 1-bp insertions among edited reads [4],fraction of 1-bp insertions among edited reads [5],fraction of 1-bp insertions among edited reads [6],fraction of 1-bp insertions among edited reads [7]
"44.0 (DMSO control at this site: 1-bp insertion 0.181, MH deletion 0.512, edited 0.123) ACACATACCTTCTTCGAGGCAGCCAGCATGATGAGACAGGTCTCCCACAAACACATCGTGT",0.473,0.525,0.537,0.499,0.523,0.159,0.185,0.221,0.0636,0.21
"20.0 (DMSO control at this site: 1-bp insertion 0.349, MH deletion 0.138, edited 0.084) TACAGGTGTAGACTGGTTACGTGGCTGCGGAATTGACTGGTTACGTGGCTGCGGAATTTTG",0.181,0.197,0.176,0.2,0.243,0.29,0.248,0.373,0.0738,0.285
"4.0 (DMSO control at this site: 1-bp insertion 0.146, MH deletion 0.523, edited 0.125) ACGCCTTAGTGCACGAGTGACGGGATAATGTGGTCTCAGGTAATTGATAGGCTTCCAACTT",0.475,0.553,0.586,0.478,0.463,0.121,0.127,0.152,0.0339,0.116
"17.0 (DMSO control at this site: 1-bp insertion 0.112, MH deletion 0.348, edited 0.058) CCATAGCGCGATAAATATGACGGCTCATCCTGTATGACGGCTCATCCTGTATCAACTGTCC",0.377,0.409,0.342,0.422,0.393,0.12,0.143,0.145,0.0756,0.161
"16.0 (DMSO control at this site: 1-bp insertion 0.172, MH deletion 0.29, edited 0.05) CGGACTGCACACATGGGTAGGATCGTGCACGCGAGGTAGGATCGTGCACGCGAAGTTATTC",0.327,0.305,0.257,0.314,0.294,0.169,0.15,0.138,0.0987,0.184
"29.0 (DMSO control at this site: 1-bp insertion 0.084, MH deletion 0.745, edited 0.133) TTGATGAACTTCCTCTTCTTCTCATGTCTCCGGTCTCCGGTAGGCCACGTGCATGGCCACT",0.631,0.718,0.735,0.669,0.633,0.0853,0.0763,0.0825,0.0366,0.0846
15.0 GCGCCTCCAATGACCCAGTGGGATCCTACTCCATAATGGGATCCTGGGGATTCCTCGCTCC,–,0.299,–,–,0.339,0.254,0.168,–,–,–
"25.0 (DMSO control at this site: 1-bp insertion 0.017, MH deletion 0.774, edited 0.143) GGGCCTGAATGGTGTGGACATCTACTCGCTGGTGAGCTGGTGACTGAAAACATTCAGTGGC",0.739,0.773,0.772,0.71,0.694,0.0158,0.0262,0.017,0.0169,0.0204
"42.0 (DMSO control at this site: 1-bp insertion 0.145, MH deletion 0.655, edited 0.132) GGGCTAAACCTATGAGCACAGTAGAACTAAGGGTGGGTGGTGTAGCTAAAGAACTTGACCA",0.557,0.662,0.691,0.589,0.567,0.116,0.148,0.144,0.0719,0.125
"30.0 (DMSO control at this site: 1-bp insertion 0.074, MH deletion 0.67, edited 0.142) GAGCTGGCATGAGTATTTGTGCCACATGGCTCCCACATGGCTCCACATGCAAGTTTGAAAC",0.628,0.697,0.745,0.6,0.57,0.0901,0.0675,0.059,0.036,0.0999
"5.0 (DMSO control at this site: 1-bp insertion 0.214, MH deletion 0.567, edited 0.105) CGCTGACCCGAGACCTACGCGAACCGAAATCGGCGACCGGTGCGCAAGCAGGGCTGGCGTC",0.523,0.604,0.61,0.507,0.498,0.204,0.198,0.226,0.0634,0.239
"22.0 (DMSO control at this site: 1-bp insertion 0.573, MH deletion 0.229, edited 0.045) CTGATGGTTGAAGGATTTAGCCGGGGTCCTAGACGCCGGGGTCCTAGACGAAAGGGCCACG",0.116,0.139,0.146,0.107,0.155,0.62,0.564,0.613,0.302,0.604
"43.0 (DMSO control at this site: 1-bp insertion 0.134, MH deletion 0.714, edited 0.104) AGTTTAACTTACTCCGGCCAAAAAAGAACTGCACCTCTGGAGCGGGTTAGTGGTGGTGGTA",0.658,0.671,0.688,0.614,0.592,0.0687,0.0941,0.0843,0.0439,0.113
"38.0 (DMSO control at this site: 1-bp insertion 0.063, MH deletion 0.487, edited 0.17) GGGCTGGGTGCTAAAATGAGGAGCTCCAAGAAGACTGAGGTGAACCTGGAGGCCCCTGAGC",0.414,0.462,0.476,0.474,0.468,0.0549,0.0615,0.0554,0.0485,0.0536
"18.0 (DMSO control at this site: 1-bp insertion 0.114, MH deletion 0.789, edited 0.094) GCGCAAGTGCATAAGTTTTTCTTAAGGCGTGCCTTTAAGGCGTGCCTTTGTCGGTCCTGGA",0.759,0.797,0.833,0.734,0.733,0.0913,0.0901,0.103,0.0252,0.109
"7.0 (DMSO control at this site: 1-bp insertion 0.128, MH deletion 0.374, edited 0.098) TACTCAACCGAGACCTACGCGAACCGAAATCGTATGCCGGTGCGCAAGCAGGGCTGGCGTC",0.436,0.476,0.43,0.401,0.367,0.105,0.131,0.164,0.113,0.105
27.0 CCAGAATTAGAACATATCATCTGGACCCTTTTCCATCTGGACCCTTTTCCAGCACACCCTG,0.0808,0.0896,0.137,0.197,0.147,0.107,0.141,0.138,–,0.178
"45.0 (DMSO control at this site: 1-bp insertion 0.017, MH deletion 0.666, edited 0.101) TTACACAGCATGAACTGCTAGGTGATGATGTCAGATTCGGTTTTACTAACTTCTCCAAAAA",0.561,0.601,0.67,0.614,0.557,0.0284,0.0222,0.0249,0.016,0.0413
